This passage reports Potency results from PubChem BioAssay (NCATS).

Structures are written as SMILES. Inconclusive results are not listed. Entries that show only a call come without a potency. Activity calls are given as the source filed them. The call rests on the fitted dose curve; in most records, active means well fitted cell-killing curve with a large enough effect; inconclusive means small, poorly fitted or top-dose-only effect; inactive means flat fitted curve, though single readings scatter.
Potency means the concentration at half of the fitted maximal effect.

This assay in a line: qHTS of pediatric cancer cell lines to identify multiple opportunities for drug repurposing: Primary screen for control Hh wild type fibroblast cells (AID 1347106). Further: nearly all actives have a fitted effect of over 55% in size. To be noted: Hh wild-type fibroblast viability, CellTiter-Glo luminescence, 48 h; series mostly up to 46 µM. An excerpt:
Drug repurposing or repositioning has been offered as a strategy for drug development in oncology programs. This approach has special potential for childhood cancers and other rare or orphan diseases, where the expected return on new drug development has been a disincentive to pharmaceuticals.
In this project we exploit the poly-pharmacology of drugs to discover new indications via phenotypic screening of a panel of 19 well-characterized cell lines derived from solid tumors seen in children and adolescents. The goal is to identify approved drugs with previously unrecognized anticancer properties that has the potential to reveal new mechanisms and biological processes involved in carcinogenesis or drug resistance. We employed a titration-based paradigm (quantitative high-throughput screening or qHTS), where all compounds were tested at multiple concentrations for their effect on cell viability. Concentration-response curves (CRCs) were derived directly from the primary screen, and both potency and efficacy values were used to identify compounds with robust bioactivity profiles. We screened the NIH Chemical Genomics Center (NCGC) Pharmaceutical Collection (NPC) and Mechanism Interrogation Plate (MIPE) small molecule collections of approved and investigational compounds against these cell lines; and measured metabolically active cells after 48 hours of compound treatment as a proxy for cell viability.
Assay Submitter: Nathalia J. Martinez, National Center for Advancing Translational Sciences, National Institutes of Health, Rockville, MD, USA; email: natalia.martinez@nih.gov
[1] Shen, M et al. Quantitative high-throughput phenotypic screening of pediatric cancer cell lines identifies multiple opportunities for drug repurposing. Oncotarget 2017 Dec 19;9(4):4758-4772. PMID 29435139.
The cells were obtained from University of North Carolina (UNC), Pediatric Preclinical Testing Program (PPT), and Coriell Institute (CI).
qHTS cell viability assay:
Cells were assayed in growth media at a density of 500-1,000 cells/well. Five microliters of cells were dispensed into 1,536-well, white, solid-bottom, TC-treated plates (Greiner Bio One) using a multidrop dispenser and incubated at 37 degrees C, 5% CO2, under a humidified atmosphere for 5 hours. Twenty-three nanoliters of compounds and controls (neutral control DMSO or positive control bortezomib at final concentration of 2.3 µM) were subsequently transferred by Kalypsys pintool. For primary screens, the MIPE collection was tested at 11-point dilutions (final concentrations range from 0.78 nM to 46 µM) and the NPC collection at 8-point dilutions (final concentrations range from 0.59 nM to 46 µM). Compounds tested in follow-up screens were assayed at 11-point dilutions. Cells were incubated for 48 hours, followed by addition of 3 µL of CellTiter-Glo (Promega). After a 15 min incubation at room temperature, samples were analyzed for luminescence intensity using a ViewLux High-throughput CCD imager equipped with clear filters.
Background: In qHTS, concentration-response curves come from the screen itself.
As for `CC(C)c1nn(-c2c(Cl)cccc2Cl)c2nc(Cc3ccc(OCCO)cc3)[nH]c(=O)c12`, the Potency entry was “inactive”.

As for `Cc1ccc(CN2CCNCC2)cc1NC(=O)CNc1ccc(F)c(F)c1`, the Potency entry is “inactive”.

On to `Cc1cnc(Nc2ccc(F)cc2Cl)nc1-c1c[nH]c(C(=O)N[C@H](CO)c2cccc(Cl)c2)c1`, for which the Potency entry is “inactive”.

`CC(C)=CCCC(C)=CCCC(C)=CCSc1ccccc1C(=O)O`: the Potency is 8.33 µM (active).

Consider `CC(C)(C)c1cc(C(C)(C)C)c(NC(=O)c2c[nH]c3ccccc3c2=O)cc1O`, for which the Potency result was “inactive”.

With `Clc1cccc(-n2nnnc2NCc2ccccc2Oc2ccccn2)c1Cl`, the Potency result was “inactive”.

With `Cc1cn(-c2cc(NC(=O)c3ccc(C)c(Nc4nccc(-c5cccnc5)n4)c3)cc(C(F)(F)F)c2)cn1`, the Potency result is “inactive”.

Regarding `N#Cc1c(O)c2c(-c3ccc(-c4ccccc4O)cc3)csc2[nH]c1=O`, the Potency entry was “inactive”.

Turning to `COc1cc(Nc2ncc(F)c(Nc3ccc4c(n3)N(COP(=O)(O)O)C(=O)C(C)(C)O4)n2)cc(OC)c1OC`, the Potency entry was “inactive”.

On to `COC(=O)[C@]12CCC(C)(C)C[C@@H]1[C@@H]1C(=O)C=C3[C@@]4(C)C=C(C#N)C(=O)C(C)(C)[C@@H]4CC[C@@]3(C)[C@]1(C)CC2`, for which the Potency is 5.9 µM (active).

In the case of `O=c1[nH]nc(Sc2ncc([N+](=O)[O-])s2)n1-c1ccc2c(c1)OCCO2`, the Potency was 14.8 µM (active).

For `CCc1cc2c(cc1N1CCC(N3CCOCC3)CC1)C(C)(C)c1[nH]c3cc(C#N)ccc3c1C2=O`, the Potency entry is “inactive”.

On to `Cc1ccc(NC(=O)C2(c3ccc4c(c3)OC(F)(F)O4)CC2)nc1-c1cccc(C(=O)O)c1`, for which the Potency is 11.8 µM (active).

As to `CC=CC1=C(C(=O)O)N2C(=O)[C@H](NC(=O)[C@H](N)c3ccc(O)cc3)[C@@H]2SC1`, the Potency result is “inactive”.

Turning to `Cc1coc2c1C(=O)C(=O)c1c-2ccc2c1CCCC2(C)C`, the Potency result is “inactive”.

Regarding `CC1=C(CO)C(=O)O[C@@H]([C@@H](C)[C@H]2CC[C@H]3[C@@H]4C[C@H]5O[C@]56[C@@H](O)C=CC(=O)[C@]6(C)[C@@H]4CC[C@]23C)C1`, the Potency entry is “inactive”.

For `CC[C@H]1CN2CCc3cc(OC)c(OC)cc3[C@H]2C[C@@H]1C[C@@H]1NCCc2cc(OC)c(OC)cc21`, the Potency entry was “inactive”.

In the case of `C[C@@H]1CN(CC(=O)Nc2ccc3c(c2)Cc2cccc(-c4cc(=O)cc(N5CCOCC5)o4)c2S3)C[C@H](C)O1`, the Potency entry was “inactive”.

In the case of `COc1cc2c(NC3CCN(C(C)C)CC3)nc(C3CCCCC3)nc2cc1OCCCN1CCCC1`, the Potency is 20.9 µM (active).

As for `COc1cc2c(cc1-c1c(C)noc1C)ncc1[nH]c(=O)n([C@H](C)c3ccccn3)c12`, the Potency was 16.6 µM (active).

For `NC1(Cc2ccc(Cl)cc2)CCN(c2ncnc3[nH]ccc23)CC1`, the Potency result was “inactive”.

On to `Nc1ccc(C(=O)c2cc3c(ccc4ccccc43)[nH]2)cc1`, for which the Potency entry is “inactive”.

As to `COc1cc2c(Nc3ccc(NC(=O)c4ccccc4)cc3)ncnc2cc1OCCCN1CCOCC1`, the Potency entry is “inactive”.

Consider `Cc1cc(CN2CCN(c3c(Br)cnc4nc(-c5ccc(N6CCN(C)CC6)cc5)[nH]c34)CC2)no1`, for which the Potency result is “inactive”.

On to `CCCn1c(=O)c2[nH]c(-c3cnn(Cc4cccc(C(F)(F)F)c4)c3)nc2n(CC)c1=O`, for which the Potency result was “inactive”.

For `Cc1ccc(-c2ncn(-c3ccc(Nc4nccc(-c5cccc(N6CCOCC6)c5)n4)cc3)n2)cn1`, the Potency is 0.166 µM (active).

As to `O=C(O)CCCc1c[nH]c2ccccc12`, the Potency entry was “inactive”.

On to `CC1(C)CCC(c2ccc(Cl)cc2)=C(CN2CCN(c3ccc(C(=O)NS(=O)(=O)c4ccc(N[C@H](CCN5CCOCC5)CSc5ccccc5)c(S(=O)(=O)C(F)(F)F)c4)cc3)CC2)C1`, for which the Potency entry was “inactive”.

Regarding `O=C(O)[C@H](Cc1c[nH]c2ccccc12)N1C(=O)c2ccccc2C1=O`, the Potency result is “inactive”.

In the case of `Cc1ccc(S(=O)(=O)Nc2cc(Cl)ccc2C(=O)Nc2nc(-c3ccccc3)cs2)cc1`, the Potency result was “inactive”.

`C=CC(=O)Nc1cc2c(Nc3ccc(F)c(Cl)c3)ncnc2cc1C#CC(C)(C)N1CCN(C)CC1`: the Potency entry was “inactive”.

With `COc1ccc(CC2SC(=O)NC2=O)cc1C(=O)NCc1ccc(C(F)(F)F)cc1` (stereo not given), the Potency result is “inactive”.

Turning to `CN1CCN(c2ccc3nc(-c4c(N)c5c(F)cccc5[nH]c4=O)[nH]c3c2)CC1`, the Potency entry was “inactive”.

As to `O=C(C=Cc1cccnc1)NCCCCC1CCN(C(=O)c2ccccc2)CC1`, the Potency entry is “inactive”.

Turning to `CC(=O)OCC(=O)[C@@]1(O)[C@H](C)C[C@H]2[C@@H]3C=C(C)C4=Cc5c(cnn5-c5ccccc5)C[C@]4(C)[C@@H]3[C@@H](O)C[C@@]21C`, the Potency entry is “inactive”.

Turning to `CC(C)c1ccccc1Cc1cc(C(=O)Nc2ccc(S(=O)(=O)c3ccccc3C(C)(C)C)cc2)c(O)c(O)c1O`, the Potency result is “inactive”.

Consider `CN(C1CCc2c(c3ccccc3n2CC(=O)O)C1)S(=O)(=O)c1ccc(F)cc1` (stereo not given), for which the Potency result is “inactive”.

In the case of `COc1ccc2c(OCc3nnc4ccc(-c5ccccc5)nn34)ccnc2c1`, the Potency entry is “inactive”.

Regarding `CNC(=O)c1c(F)cccc1Nc1nc(Nc2cc3c(cc2OC)CCN3C(=O)CN(C)C)nc2[nH]ccc12`, the Potency entry was “inactive”.

Turning to `C1Cc2[nH]nc(-c3nn[nH]n3)c2C1`, the Potency result is “inactive”.
